# In the library only some 12% were active in any assay of this set; here they are far more common.
# G9a block – qHTS Assay for Inhibitors of Histone Lysine Methyltransferase G9a | Histone-lysine N-methyltransferase EHMT2 (Homo sapiens), Q96KQ7 | G9a H3K9 monomethylation, AlphaScreen, 2 h | Potency, µM (series often up to 102 µM), for inactives: at the top dose activity, negative = inhibition, usual class: inhibitors | 350,000 compounds, 8.8% hits; further: potency means the concentration at half of the fitted maximal effect; on the % scale 0 is the no-effect control and ±100 the full control effect; nearly all actives have a fitted effect of over 75% in size
#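 Chemiluminescent proximity detection of H3K9 monomethylation, read after 10 min bead incubation in the dark. Reaction: 20 nM G9a, 500 nM biotin-H3K9 peptide, 20 uM SAM cofactor, 2 h, room temperature, following 15 min enzyme-compound preincubation.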
# JMJD2A Tudor inh – qHTS Assay for Inhibitors of JMJD2A-Tudor Domain | Lysine-specific demethylase 4A (Homo sapiens), O75164 | AlphaScreen JMJD2A-Tudor / H3K4me3 peptide binding | Potency, µM (titrated, usually from 114 µM), without a hit: at the top dose activity change, negative = inhibition, usual class: inhibitors | 390,000 compounds, 4.4% hits | AID 504339, 2011; further: potency means the concentration at half of the fitted maximal effect; on the % scale 0 is the no-effect control and ±100 the full control effect; nearly all actives have a fitted effect of over 50% in size
# HP1b chromo inh – HTS for Inhibitors of HP1-beta Chromodomain Interactions with Methylated Histone Tails; 390,000 compounds, 0.56% hits; AlphaScreen HP1-beta / biotin-H3K9me3 peptide binding; Potency, µM (series often up to 114 µM), for the others: at the top dose activity change, negative = inhibition, most hits filed as inhibitors; Chromobox protein homolog 1 (Homo sapiens), P83916; AID 540317, 2011; further: potency means the concentration at half of the fitted maximal effect; nearly all actives have a fitted effect of over 70% in size
#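 HP1-beta protein (50 nM final) preincubated 30 min at room temperature with biotinylated H3(1-18)K9me3 peptide (50 nM) in PBS pH 7.4, 0.01% Tween-20, then compound added for 30 min. AlphaScreen streptavidin donor/nickel chelate acceptor beads (10 ug/mL final), 30 min dark, luminescence read.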
# PI5P4Ka inh – qHTS for Inhibitors of phosphatidylinositol 5-phosphate 4-kinase (PI5P4K) | PI5P4Kalpha enzyme, ADP-Glo luminescence, 60 min; stronger effect = lower value | Phosphatidylinositol 5-phosphate 4-kinase type-2 alpha (Homo sapiens), P48426 | max response, % | AID 652105, 2013 | 330,000 compounds, 1.2% hits; active means max response of -50% or lower; inconclusive means between -30% and -50%; inactive means -30% or higher; further: value at the top dose of about 77 µM; on the % scale 0 is the no-effect control and ±100 the full control effect
#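 ADP-Glo luminescence end-point after a 60 min room-temperature kinase reaction. PI5P4Kalpha and substrate in HEPES pH 7.4 buffer with EGTA, 0.1% CHAPS and 5% DMSO; ATP at 5 microM final.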
# BAZ2B inh – qHTS Assay for Inhibitors of BAZ2B | Bromodomain adjacent to zinc finger domain protein 2B (Homo sapiens), Q9UIF8 | AlphaScreen BAZ2B-H3K14Ac peptide displacement | Potency, µM (titrated, usually from 114 µM), without a hit: at the top dose activity change, negative = inhibition, most hits filed as inhibitors | 360,000 compounds, 4.4% hits; further: potency means the concentration at half of the fitted maximal effect; on the % scale 0 is the no-effect control and ±100 the full control effect; nearly all actives have a fitted effect of over 60% in size
#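 AlphaScreen displacement of biotin-H3(5-23)K14Ac peptide (50 nM final) from BAZ2B (50 nM final) in PBS pH 7.4, 0.01% Tween-20; complex preformed 30 min RT, then compounds (top 110 uM) 30 min RT, beads 20 min dark.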
# PLK1 PBD block – qHTS for Inhibitors of PLK1-PDB (polo-like kinase 1 - polo-box domain): Primary Screen | AID 720504, 2013 | Plk1 PBD binding of FITC phosphopeptide, fluorescence polarization | 360,000 compounds, 2.8% hits | Potency, µM, inactives show max response, negative = inhibition, actives largely listed as inhibitors | Serine/threonine-protein kinase PLK1 (Homo sapiens), P53350; further: potency means the concentration at half of the fitted maximal effect; series mostly up to about 57 µM; on the % scale 0 is the no-effect control and ±100 the full control effect; nearly all actives have a fitted effect of over 65% in size
# Active calls of the source: *; ? = inconclusive; · = no result given; [ ] = dose if it differs, or a comment. Unless noted, the call rests on the fitted dose curve; in most records, active means well fitted curve in the direction sought with a large enough effect; inconclusive means small, poorly fitted or top-dose-only effect, or another doubt; inactive means no such curve, though single readings can be large; an effect the other way counts as inactive or inconclusive.
SMILES,G9a block,JMJD2A Tudor inh,HP1b chromo inh,PI5P4Ka inh,BAZ2B inh,PLK1 PBD block
Cc1ccc(Sc2ncnc3onc(C)c23)cc1,27.1%,16.4%[11.4 µM],31.6%,3.2,4.7%,18.9µM*
Cc1ccc(-c2csc(NC(=O)/C=C/c3ccco3)c2C(=O)O)cc1,·,?,25.9%,-71.5*,79.4µM*,?
Cc1ccc(NC(=O)C2CCCN2C(=O)Oc2ccccc2)c(C)c1 (stereo not given),·,-9.1%,49.3%,2.6,-9.3%,-6.0%
COC(=O)c1ccccc1NC(=S)NC(=O)C1CC1,50.1µM*,-12.2%,24.7%,·,?,-16.6%
O=C1c2ccccc2C(=O)C1c1ccccn1,-32.6%,-0.7%[11.4 µM],32.5%,5.7,-16.6%,-1.6%
COc1ccc(O)c(C(=O)c2coc(=N)c(C(=O)Nc3ccc(SC(F)F)cc3)c2)c1,?,?,7.9%,-22.6,·,32.9%
COc1c(Cl)cc(Cl)cc1CNc1ccc(S(N)(=O)=O)cc1,·,-20.1%,-5.3%,0.6,-6.8%,-7.3%
CCC(CO)Oc1cc(NCc2cccc(OC)c2)c2ncn(C(C)C)c2c1 (stereo not given),·,?,15.1%,2.6,·,-10.4%
CCCOc1ccc(CNCCCOCC)cc1OC,-30.5%,0.794µM*,?,-6.2,-36.2%,-3.1%
C=C(C)C(=O)Nc1cccc(C2=NOC3(C2)C[C@H](C(N)=O)N(C(=O)c2ccccc2C(=O)c2ccccc2)C3)c1 (stereo not given in full),?,7.94µM*,?,-26.3,10µM*,?
COc1cc(OC)cc(-c2nc(-c3ccccc3OC)no2)c1,-14.8%[59 µM],?,-8.8%,0.3,46.3%,26.7µM*
O=C(CSc1nc2ncccc2[nH]1)c1ccc2c(c1)OCO2,-2.9%,6.0%,40.6%,2.0,-19.3%,2.8%
COc1ccc(C(C#N)=Cc2ccccc2OC)cc1,·,·,·,-6.2,·,-8.2%
CCOC(=O)CSC1=Nc2ccccc2C2=NC(CCC(=O)NCc3ccc(OC)cc3)C(=O)N12 (stereo not given),18.4%[59 µM],-17.3%,11.0%,·,-1.1%,·
O=S(=O)(c1cccc(C(F)(F)F)c1)N1CCC(Oc2ccc(-n3cnnn3)cc2)CC1,9.1%[59 µM],-9.1%,45.8%,·,2.4%,·
O=C(Oc1ccc(N(C(=O)c2ccncc2)S(=O)(=O)c2ccc(F)cc2)cc1)c1ccncc1,44.7µM*,-15.5%,-3.0%,-5.5,-11.8%,?
CCCCN(NC(C)=O)c1nc(Cl)nc(NC(C)C)n1,50.1µM*,-8.7%,17.4%,·,0.2%,-1.9%
S=c1[nH]nc(-c2cccnc2)o1,?,20µM*,36.6%,·,?,-4.0%
CCc1ccc(-n2cccc2/C=C2/C(=N)N3C(=NC2=O)SN=C3S(C)(=O)=O)cc1,44.7µM*,56.2µM*,-3.2%,-61.3*,39.8µM*,13.4µM*
COc1cc2c(cc1OC)CN(C(=O)c1ccc(N3CCCC3)c([N+](=O)[O-])c1)CC2,16.2%[2.33 µM],50.1µM*,?,-4.4,44.7µM*,1.4%
Cc1ccc(OCC(=O)N2CCN(C(=O)CCC3CCCC3)CC2)cc1,5.1%[59 µM],-3.6%,18.6%,14.4,9.3%,-0.4%
COc1ccc(Cc2c(-c3ccc(F)cc3)nc3c(C)cc(Br)cn23)c(C)c1,·,·,·,-5.6,·,-9.3%
CC(C)(C)C(=O)CNCC(=O)C(C)(C)C,39.8µM*,2.0%,47.6%,6.9,-5.5%,-0.2%
Cc1ccc(N2C(=O)N(CC(=O)NCc3ccccc3Cl)C(=O)C2C)cc1 (stereo not given),14.2%,-9.0%,26.4%,3.7,-1.1%,-23.5%
CC(C)c1ccc(Nc2nnns2)cc1,10µM*,?,?,-21.7,-12.5%,26.7µM*
SMILES,G9a block,JMJD2A Tudor inh,HP1b chromo inh,PI5P4Ka inh,BAZ2B inh,PLK1 PBD block
CCNc1ncc2nc(-c3ccc(OC)cc3)c(=O)n(CCC#N)c2n1,8.6%[0.501 µM],·,·,·,·,·
O=C1NC(=S)NC1=Cc1ccco1,·,22.4µM*,35.5µM*,-93.2*,·,23.8µM*
CCOC(=O)c1cnc2c(OC)cccc2c1N1CCN(c2ccc(OC)cc2)CC1,?,-16.8%[11.4 µM],?,-12.4,11.2µM*,23.8µM*
CCCCN(CC)CCCNC(=O)CS(=O)(=O)Cc1nc(-c2ccc(C)cc2)oc1C,-0.2%[59 µM],-12.5%,23.8%,·,-15.8%,·
O=C(CCCSc1nc2ccccc2[nH]1)NC(c1ccccc1)c1ccccc1,-6.9%[59 µM],-1.3%,30.7%,0.7,-7.1%,-9.5%
CCc1ccccc1NC(=O)CCS(=O)(=O)c1ccc(OC)cc1,14.1µM*,89.1µM*,?,-10.3,?,?
O=C(CSc1n[nH]c(=O)[nH]c1=O)Nc1ccc2c(c1)C(=O)c1ccccc1C2=O,·,?,11.2µM*,-58.6*,50.1µM*,6.7µM*
CCCOc1ccc(OC(=O)c2c(-c3ccccc3Cl)noc2C)cc1,56.9%[59 µM],64.2%,78.2%,·,43.1%,·
Cn1c(=O)n(C)c2cc(N3CCCCC3)c(NC(=O)c3ccccc3)cc21,19.3%,-12.5%,13.6%,-3.1,50.1µM*,-2.7%
CC(C)/C=N/NC(=O)c1ccc(Cl)cc1,5.9%[59 µM],?,19.2%,-20.5,2.6%,26.7µM*
CN1CCN(c2ncc3nc(-c4cccs4)c(=O)n(CCc4ccccc4)c3n2)CC1,3.9%[0.501 µM],·,·,·,·,·
COc1cc(Cl)c(C)cc1NC(=O)CSc1nnc(CCC(=O)O)c(=O)[nH]1,-27.7%,-18.8%,5.5%,-20.1,-33.2%,-19.8%
CC1=C(C)C(=O)C(CCCCC#CCCCC#CCO)=C(C)C1=O,18.9µM*,39.8µM*,?,?,39.8µM*,?
Cc1cccc(NC(=S)N(CCN2CCOCC2)Cc2ccccc2F)c1,46.6%,-12.0%,31.3%,-2.2,-5.5%,-3.5%
Cc1cc(/C=C(/C#N)c2nc3ccccc3[nH]2)c(C)n1-c1cc(C(=O)O)cc(C(=O)O)c1,12.6µM*,25.1µM*,?,-78.9*,39.8µM*,?
CS(=O)(=O)C1=NSC2=NC(=O)/C(=C\c3cccn3-c3ccccc3Cl)C(=N)N21,50.1µM*,?,25.4%,-94.7*,50.1µM*,?
